Assay results from PubChem BioAssay AID504660 (National Center for Advancing Translational Sciences (NCATS), 2011).
Values joined by “and” are separate entries in the source; they are usually repeats but may differ in a detail not shown here. Equal values may be shown once. The whole screen tested about 360,000 compounds, of which about 3,700 (1%) were called active. The sample holds actives, similar compounds and a random draw of the others, so the mix is not that of the screen. Cut-off read from the data, not from the text of the source: active = activation above about 30%; inactive = the rest.

What follows are molecules tested against D(1A) dopamine receptor (Homo sapiens) (UniProt P21728) (assay: Allosteric Agonists of the Human D1 Dopamine Receptor: qHTS). Conditions: HEK293 T-REx D1 cells, calcium flux, agonist mode; at 2 µM; stronger effect = higher value.
D(1A) dopamine receptor (Homo sapiens), sequence (P21728 whole entry, looked up): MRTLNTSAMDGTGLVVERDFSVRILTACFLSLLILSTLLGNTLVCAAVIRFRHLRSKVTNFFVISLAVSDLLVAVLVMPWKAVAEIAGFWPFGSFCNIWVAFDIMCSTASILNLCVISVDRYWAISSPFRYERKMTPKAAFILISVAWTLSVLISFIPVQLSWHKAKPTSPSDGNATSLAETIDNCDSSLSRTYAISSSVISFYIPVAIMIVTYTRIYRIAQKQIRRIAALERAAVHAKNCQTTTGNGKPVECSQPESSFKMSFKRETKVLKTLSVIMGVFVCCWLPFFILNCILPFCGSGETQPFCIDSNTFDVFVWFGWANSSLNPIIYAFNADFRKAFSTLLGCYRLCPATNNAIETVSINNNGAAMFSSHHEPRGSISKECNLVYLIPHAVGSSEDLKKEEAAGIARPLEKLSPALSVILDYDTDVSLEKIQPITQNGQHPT
Outline: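 Inducible HEK293 T-REx D1 cells, force-coupled to calcium signalling, were plated at 4000 cells/well with tetracycline and held overnight at 30 C. After no-wash calcium dye loading, compound-evoked calcium rise over 180 s flagged agonists.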
Note: 0% is about no effect.

activation, active:
Cc1cccc(NC(=O)Cn2nc(-c3ccc(Cl)cc3)c3ccccc3c2=O)c1 35.9%
Cc1cccc(NC(=O)N2CCN(C)c3ncccc32)c1C 33.9%
CCC(=O)NC(=S)Nc1ccc(NC(=O)c2ccco2)c(Cl)c1 42.4%
CC(=O)c1c(C)[nH]c(C(=O)COC(=O)c2cccc(S(=O)(=O)N(C)c3ccccc3)c2)c1C 31.9%
O=S(=O)(c1ccc(OCC(O)CN2CCN(c3ccccc3Cl)CC2)cc1)N1CCOCC1 (centres undefined) 105%
COc1ccc(C2(C)NC(=O)N(CC(=O)c3ccc4c(c3)OCO4)C2=O)cc1 (centres undefined) 38.5%
CC(C)(C)CC(C)(C)NCC(O)COCCOc1ccc(Br)cc1 (centres undefined) 171%
Cc1ccc(-c2nn(-c3ccccc3)cc2/C=C2\SC(=S)N(CCCCCC(=O)O)C2=O)o1 44.7%
COc1ccc(C(=O)NNC(=S)NC(=O)c2ccccc2)cc1 84.2%
N=c1n(CCc2ccccc2)c2ccccc2n1Cc1ccccc1F 100%
CC(=O)Oc1ccccc1C(=O)Nc1ncc([N+](=O)[O-])s1 32.6%
O=C(N/N=C/c1sc(N2CCCCC2)nc1-c1cccs1)c1cccnc1 32.8%
CC1(c2ccc(Cl)cc2)NC(=O)N(CC(=O)c2ccc3c(c2)OCO3)C1=O (centres undefined) 53.1%
Cc1c(CCOC(=O)CC23CC4CC(CC(C)(C4)C2)C3)sc[n+]1Cc1ccc([N+](=O)[O-])cc1 35.6%
O=S(=O)(NC1CCCCC1)c1ccc(F)c2ccccc12 102%
COc1cc(N2CCCC2)c(OC)cc1/C=C(/C#N)c1cccc(Br)c1 34.6%

activation, inactive:
CCOc1ccc(N(CC)S(=O)(=O)N2CCCC(C(=O)NCc3ccc(SC)cc3)C2)cc1 (centres undefined) 15.3%
COCCCNC(=S)N1CCN(c2nc(-c3cccc(OC)c3)cs2)CC1 6.03%
COc1cccc(CNCCSc2nnnn2C)c1OCc1ccccc1Cl 4.2%
Fc1cccc(Cl)c1COc1ccc(-c2nnco2)cc1 4.97%
Cc1ccc(Cl)cc1N1CCN(C(=O)c2cnc3c(-c4ccc(F)cc4)c(C)nn3c2C)CC1 1.96%
COc1ccccc1N1CCN(Cc2ccc(OC)c3ccccc23)CC1 0.832%
COc1ccc(CCNC(=O)c2ccc(CS(=O)(=O)c3ccc(Br)cc3)o2)cc1OC 17.3%
Cc1ccc(C)c(CN2CCC(CNC(=O)Nc3ccc(C)c(F)c3)CC2)c1 26.2%
CCc1ccc(Nc2nn3c(=O)c4cc5c(cc4nc3s2)OCO5)cc1 0.763%
O=C(CSc1ncc(CO)n1Cc1ccc(F)cc1)NCc1ccco1 1.99%
Cc1ccc(C2(C)NC(=O)N(CC(=O)Nc3ccccc3C(=O)N3CCCCC3)C2=O)cc1 (centres undefined) 10.7%
CCc1ccc(NC(=O)CCCc2nnc3n(CCCOC)c(=O)c4sccc4n23)cc1 2.87%
Fc1ccccc1Cn1cnc(NC(=S)NCCc2ccccc2)n1 1.4%
Cc1cc2c(s1)c1cnn(Cc3c(F)cccc3Cl)c(=O)c1n2C 0.794%
CCn1cc(CN2CCC(C(=O)Nc3cccc(-c4cccc(Cl)c4)c3)CC2)c(C)n1 17.5%
Cc1ccc(Cn2c(=O)n(Cc3nc(-c4ccccc4)no3)c(=O)c3cc4c(cc32)OCO4)cc1 -0.256%
CC(C)c1ccc(NS(=O)(=O)c2ccc3[nH]cc(C(=O)NC4CCCC4)c(=O)c3c2)cc1 5.71%
COc1ccccc1Cn1c(CO)nc2ccccc21 2.48%
Cc1cccc(NC(=O)C2CCN(S(=O)(=O)c3c(C)noc3/C=C/c3ccco3)CC2)c1 1.4%
Cc1ccccc1CNC(=O)C(=O)NCC(c1cccs1)S(=O)(=O)c1cccs1 (centres undefined) 25.2%
Cc1ccc(NC(=O)Cn2c(=O)n(-c3ccccc3)c(=O)c3c4c(sc32)CCCC4)cc1 4.64%
C=CCC(NC(=O)Cc1ccccc1)C(=O)NCCC (centres undefined) -1.62%
CCCn1c2ccccc2c2cnn(CC(=O)N(CC)c3cc(C)ccc3C)c(=O)c21 3.04%
Cc1cccc(C(=O)Nc2ccc(-c3nc4ncccc4o3)cc2C)c1 0.768%
CSCCC(NC(=O)COc1ccccc1)C(=O)OCC(=O)c1cc2ccccc2o1 (centres undefined) 5.5%
CCCn1c2ccccc2c2cnn(CC(=O)NCCCN3CCCCC3CC)c(=O)c21 (centres undefined) 2.1% and -0.646%
CSc1ccc(C2C(C(=O)Nc3ccccc3)=C(C)Nc3nc4ccccc4n32)cc1 (centres undefined) -0.673%
CCn1c(CN2CCC(C)CC2)nc2cc(NC(=O)c3ccccc3[N+](=O)[O-])ccc21 0.209%
COc1ccc(NC(=O)Cn2c(=O)cc(C)c3c(C)nn(-c4cccc(Cl)c4C)c32)cc1OC 0.131%
CCOCCCNC(=O)c1cn(CC)c2ccc(S(=O)(=O)N3CCc4ccccc4C3)cc2c1=O 0.286%
Cc1ccc2c(=O)c(C(=O)c3ccc(Cl)cc3)cn(CC(=O)NC3CCCCC3)c2n1 1.93%
CCOC(=O)c1ccc(NC(=O)C2CC(=O)N(c3ccc(C(C)C)cc3)C2)cc1 (centres undefined) 0.0656%
Cc1ccc(CNS(=O)(=O)c2ccc(-c3cc(C(F)(F)F)on3)s2)cc1 0.651%
CCCn1c2ccccc2c2cnn(CC(=O)N(C)c3ccccc3CC)c(=O)c21 0.732%
COc1ccccc1CNC(=O)c1ccc(CS(=O)c2ccccc2Cl)o1 (centres undefined) 6.51%
Cc1cc(C)cc(OCC(=O)NCc2cc(C)nc3ccccc23)c1 -0.104%
Oc1ccc(Cl)cc1C1C=C(c2ccc3c(c2)OCO3)NC(c2c(F)cccc2Cl)N1 (centres undefined) 21.1%
CC(O)c1nc2ccccc2n1Cc1ccc([N+](=O)[O-])cc1 (centres undefined) 0.897%
Cc1ccc(NC(=O)C2CCCN2S(=O)(=O)c2cccc3cccnc23)c(C)c1 (centres undefined) -0.331% and 2.62%
CCOC(=O)c1ccc(CN(Cc2ccccc2)S(=O)(=O)c2ccc(Cl)cc2)cc1 18.5%
COc1cccc2cc(-c3nc(Cl)c4c5c(sc4n3)CC(C)CC5)c(=O)oc12 (centres undefined) -0.914%
Cc1ccccc1CNC(=O)Cn1c(C)c2cnn(-c3ccccc3)c(=O)c2c1C 3.52%
COc1ccc(C(=O)C2CCCN(S(=O)(=O)c3cccc(C)c3)C2)c(C)c1 (centres undefined) 12.7%
O=C(COC(=O)c1c2c(nc3ccccc13)CCCC2)c1ccc(Br)s1 8.91%
CCOC(=O)c1ccc(NC(=O)C2CCN(S(=O)(=O)c3ccc4c(c3)CCCC(=O)N4)CC2)cc1 -0.195%
CCOc1cc(/C=C(\C#N)C(=O)Nc2ccccc2C)ccc1OCc1cc(=O)n2nc(CC)sc2n1 5.19%
C=CCOc1cccc(CNCc2cccnc2)c1 3.75%
O=C(Cn1nc(Cc2cccnc2)c2ccccc2c1=O)NCC1COc2ccccc2O1 (centres undefined) 0.536%
O=C(NCCc1ccccc1)c1ccc2c(c1)N(Cc1ccccc1)C(=O)c1ccccc1S2(=O)=O 5.9%
COc1ccc(Cn2ccn(CC(=O)Nc3cc(C)ccc3C)c(=O)c2=O)cc1 18.9%
O=C(Cn1cc(SCc2ccccc2)c2ccccc21)N1CCCCC1 0.868%
CCOc1cccc2c1N[C@@H](c1ccc(C(=O)O)cc1)[C@H]1CC=C[C@@H]21 7.61%
COc1cc(OC)c(OC)cc1/C=C/c1nc2cc3ccccc3cc2c(=O)n1-c1ccc(F)c(Cl)c1 0.411%
CCOC(=O)c1c(NC(=O)NC(C)(C)C)sc2c1CCN(C)C2 3.08%
Cc1ccc(C(=O)CC2(O)C(=O)N(CCc3ccccc3)c3ccc(Br)cc32)cc1 (centres undefined) 9.1%
CCOC(=O)C1CCN(S(=O)(=O)c2c(C)noc2C)CC1 0.879%
O=S(=O)(c1ccc(Cl)cc1)c1nnn2c1nc(NC1CCCC1)c1sccc12 -0.225%
Cc1ccc(NC(=O)CN2C(=O)C(c3ccc(F)cc3)=NC23CCCCCC3)c(C)c1 7.18%
COc1cccc(NC(=O)N2CCN(C(=O)c3nsc4ccccc34)CC2)c1 10.2%
COc1cc(C(=O)NCc2ccc(-n3cccc3)cc2)cc(OC)c1OC 4.24%
Cn1c(COc2ccccc2C(C)(C)C)nc2ccccc21 19.9%
CCOc1ccccc1NC(=O)C1=C(C)Nc2ncnn2C1c1ccc(NC(C)=O)cc1 (centres undefined) 1.04%
Cc1cc2oc(C(=O)N(Cc3ccc(Cl)cc3)Cc3ccco3)c(C)c2cc1Cl 18.5%
CN1CCOc2cc(S(=O)(=O)N3CCN(S(=O)(=O)c4c(F)cccc4F)CC3)cnc21 1.83%
Cc1cc(C(=O)Nc2cccc(C(F)(F)F)c2)c2c(C)nn(-c3cccc(F)c3)c2n1 19.5%
O=C1/C(=C/c2coc3ccc(O)cc3c2=O)SC(=S)N1c1ccccc1 5.55%
COc1ccc(Cl)cc1N(C)C(=O)c1cc2c(=O)oc3ccc(C)cc3c2s1 1.68%
CCOc1ccccc1CNC(=O)c1ccc2c(c1)nc1n2CCC(C)C1 (centres undefined) -0.796%
CC1=C(C(=O)OCC(C)C)C(c2ccc(OCc3ccccc3)cc2)N2C(=O)CCSC2=N1 (centres undefined) 13.9%
Cc1ccc(C(=O)Nc2sc(Cc3ccc4c(c3)OCO4)c(C)c2C(N)=O)cc1 -1%
c1cnc(NC2C3CC4CC(C3)CC2C4)nc1 (centres undefined) 7%
Cc1ccccc1OCCC(=O)OCC(=O)NC(C)c1ccccc1 (centres undefined) 1.35%
COc1cc(NC(=O)Cn2c(=O)n(Cc3ccco3)c(=O)c3oc4ccccc4c32)cc(OC)c1 -0.131%
